Results reported in PubChem BioAssay (NCI).
The panel holds about 79,000 compounds, 15% with a hit somewhere; the sample as a whole holds those more often. Values without a mark were called inactive. The source made the active and inactive calls. Cut-off read from the data, not from the text of the source: active = growth inhibition above about 70%; inactive = the rest.

Legend:
[1] = NCI Yeast Anticancer Drug Screen. Data for the mec2-1 strain (AID 157); conditions: S. cerevisiae mec2-1 strain, hits give high values
Summary of the method: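 Growth inhibition is read against vehicle-treated controls after compound exposure of the mec2-1 yeast strain, which is defective in DNA damage repair or cell cycle control.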

[2] = NCI Yeast Anticancer Drug Screen. Data for the rad14 strain (AID 159);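 note: 0% = growth of vehicle-treated control cultures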; conditions: S. cerevisiae rad14 strain growth inhibition, hits give high values
Summary of the method: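 Test compounds were applied to a repair-deficient yeast strain. Its growth was then compared with that of cultures given vehicle alone, and inhibition was expressed relative to those controls.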

[3] = NCI Yeast Anticancer Drug Screen. Data for the sgs1 mgt1 strain (AID 161);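 note: 0% = growth of cultures given vehicle only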; conditions: S. cerevisiae sgs1 mgt1 strain, hits give high values
Summary of the method: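 Yeast cells carrying a defined DNA-repair defect were exposed to test compounds. Growth inhibition was measured relative to vehicle-treated controls.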

[4] = NCI Yeast Anticancer Drug Screen. Data for the CLN2oe strain (AID 163);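 note: 0% = growth of vehicle-only control cultures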; conditions: S. cerevisiae CLN2oe strain, hits give high values
Summary of the method: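 Compound-treated yeast; growth vs vehicle ctrl = % inhibition. Genetically altered strain (cell-cycle control).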

[5] = NCI Yeast Anticancer Drug Screen. Data for the cln2 rad14 strain (AID 165);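 note: 0% = growth equal to vehicle treated cultures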; conditions: S. cerevisiae cln2 rad14 strain, hits give high values
Summary of the method: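 Growth inhibition, relative to vehicle-treated controls, is the read-out. The test organism is a yeast strain with defined genetic alterations, cln2 rad14.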

[6] = NCI Yeast Anticancer Drug Screen. Data for the bub3 strain (AID 167); conditions: S. cerevisiae bub3 mutant strain, hits give high values
Summary of the method: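 Yeast carrying a defined mutation is treated with each compound, and growth is compared with that of vehicle-exposed cells to give inhibition.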

[7] = NCI Yeast Anticancer Drug Screen. Data for the mlh1 strain (AID 171);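 note: 0% = growth of vehicle-treated control cultures of the same strain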; conditions: S. cerevisiae mlh1 strain growth inhibition, hits give high values
Summary of the method: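 Compounds are applied to a genetically altered yeast strain, and its growth is compared with that of vehicle-treated cultures to give percent inhibition.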

[8] = NCI Yeast Anticancer Drug Screen. Data for the sgs1 strain (AID 173);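 note: 0% = growth of vehicle-only control cultures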; conditions: S. cerevisiae sgs1 mutant, hits give high values
Summary of the method: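 Compounds applied to genetically altered yeast; growth compared with vehicle-treated cultures to give % inhibition.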

[9] = NCI Yeast Anticancer Drug Screen. Data for the mlh1 rad18 strain (AID 175); conditions: S. cerevisiae mlh1 rad18 strain growth inhibition, hits give high values
Summary of the method: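 Cells of a genetically altered yeast strain, deficient in DNA damage repair, were treated with compound. Their growth was then compared with that of vehicle-treated cultures to give inhibition.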

[10] = NCI Yeast Anticancer Drug Screen. Data for the rad18 strain (AID 177); conditions: S. cerevisiae rad18 mutant growth inhibition, hits give high values
Summary of the method: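 Compounds are applied to a repair-deficient yeast strain, and growth is compared with that of vehicle-treated cultures to give percent inhibition.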

[11] = NCI Yeast Anticancer Drug Screen. Data for the wt1 strain (AID 149);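 note: 0% = growth of vehicle-treated wt1 cultures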; conditions: S. cerevisiae wt1 strain (SPY 50644) growth inhibition, hits give high values
Summary of the method: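 wt1 yeast, compound-treated; % growth inhibition vs vehicle control.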

[12] = NCI Yeast Anticancer Drug Screen. Data for the rad50EPP+ strain (AID 151);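 note: 0% = growth of vehicle-treated control cultures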; conditions: S. cerevisiae rad50 mutant strain, hits give high values
Summary of the method: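 rad50EPP+ yeast treated with test compounds. Readout: growth vs vehicle control.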

[13] = NCI Yeast Anticancer Drug Screen. Data for the mgt1 strain (AID 153); conditions: S. cerevisiae mgt1 mutant growth inhibition, hits give high values
Summary of the method: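 Growth inhibition relative to vehicle controls was scored for the mgt1 yeast strain after compound exposure.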

[14] = NCI Yeast Anticancer Drug Screen. Data for the rad50 strain (AID 155);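 note: 0% = growth of vehicle-only cultures of the same strain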; conditions: S. cerevisiae rad50 strain growth inhibition, hits give high values
Summary of the method: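 Genetically altered yeast (DNA repair pathway); compound treatment; growth inhibition vs vehicle ctrl.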

[15] = at 5.0 µM (retest, dose inferred, filed as 0.5)
[16] = at 50.0 µM (retest, dose inferred, filed as 5.0)

Cc1c2ccnc(C(=O)NCCN(C)C)c2cc2c3cc(O)ccc3n(C)c12
growth inhibition ([1]; at 100.0 µM): 39% | growth inhibition ([2]; at 1.2 µM): 1% | growth inhibition ([2]; at 3.7 µM): 3% | growth inhibition ([2]; at 11.0 µM): 9% | growth inhibition ([2]; at 33.0 µM): 21% | growth inhibition ([2]; at 100.0 µM): 37% | growth inhibition [3, 15]: -4% | growth inhibition [3, 16]: 8% | growth inhibition ([3]; at 50.0 µM): 13.3% | growth inhibition ([4]; at 1.2 µM): 0% | growth inhibition ([4]; at 3.7 µM): 1% | growth inhibition ([4]; at 11.0 µM): 0% | growth inhibition ([4]; at 33.0 µM): 9% | growth inhibition ([4]; at 100.0 µM): 19% | growth inhibition [5, 15]: 4% | growth inhibition [5, 16]: 33% | growth inhibition ([5]; at 50.0 µM): 44.5% | growth inhibition ([6]; at 1.2 µM): 1% | growth inhibition ([6]; at 3.7 µM): 1% | growth inhibition [6, 15]: 40% | growth inhibition ([6]; at 11.0 µM): 4% | growth inhibition ([6]; at 33.0 µM): 14% | growth inhibition [6, 16]: 42% | growth inhibition ([6]; at 50.0 µM): 8.05% | growth inhibition ([6]; at 100.0 µM): 23% | growth inhibition ([7]; at 1.2 µM): 4% | growth inhibition ([7]; at 3.7 µM): 4% | growth inhibition ([7]; at 11.0 µM): 10% | growth inhibition ([7]; at 33.0 µM): 21% | growth inhibition ([7]; at 100.0 µM): 32% | growth inhibition ([8]; at 1.2 µM): -2% | growth inhibition ([8]; at 3.7 µM): 2% | growth inhibition ([8]; at 11.0 µM): 4% | growth inhibition ([8]; at 33.0 µM): 17% | growth inhibition ([8]; at 100.0 µM): 32% | growth inhibition [9, 15]: 0% | growth inhibition [9, 16]: -1% | growth inhibition ([9]; at 50.0 µM): 46.4% | growth inhibition ([10]; at 1.2 µM): -5% | growth inhibition ([10]; at 3.7 µM): -4% | growth inhibition ([10]; at 11.0 µM): -1% | growth inhibition ([10]; at 33.0 µM): 3% | growth inhibition ([10]; at 100.0 µM): 15%

CC1=NOC(=O)/C1=C/c1ccc2c(c1)OCO2
growth inhibition ([11]; at 1.2 µM): 5% | growth inhibition ([11]; at 3.7 µM): 0% | growth inhibition ([11]; at 11.0 µM): 2% | growth inhibition ([11]; at 33.0 µM): 6% | growth inhibition ([11]; at 100.0 µM): 13% | growth inhibition ([12]; at 1.2 µM): 6% | growth inhibition ([12]; at 3.7 µM): 5% | growth inhibition ([12]; at 11.0 µM): 41% | growth inhibition ([12]; at 33.0 µM): 47% | growth inhibition ([12]; at 100.0 µM): 87% (active) | growth inhibition ([13]; at 1.2 µM): -4% | growth inhibition ([13]; at 3.7 µM): 1% | growth inhibition ([13]; at 11.0 µM): 1% | growth inhibition ([13]; at 33.0 µM): -10% | growth inhibition ([13]; at 100.0 µM): 9% | growth inhibition ([14]; at 1.2 µM): 1% | growth inhibition ([14]; at 3.7 µM): 3% | growth inhibition [14, 15]: 0% | growth inhibition ([14]; at 11.0 µM): 26% | growth inhibition ([14]; at 33.0 µM): 49% | growth inhibition [14, 16]: 24% | growth inhibition ([14]; at 50.0 µM): 82.2% (active) | growth inhibition ([14]; at 100.0 µM): 59% | growth inhibition ([1]; at 1.2 µM): 0% | growth inhibition ([1]; at 3.7 µM): -1% | growth inhibition [1, 15]: 13% | growth inhibition ([1]; at 11.0 µM): 10% | growth inhibition ([1]; at 33.0 µM): 12% | growth inhibition [1, 16]: 83% (active) | growth inhibition ([1]; at 50.0 µM): 78.6% (active) | growth inhibition ([1]; at 100.0 µM): 28% | growth inhibition ([2]; at 1.2 µM): 2% | growth inhibition ([2]; at 3.7 µM): 2% | growth inhibition ([2]; at 11.0 µM): 7% | growth inhibition ([2]; at 33.0 µM): 11% | growth inhibition ([2]; at 100.0 µM): 29% | growth inhibition [3, 15]: 23% | growth inhibition [3, 16]: 58% | growth inhibition ([3]; at 50.0 µM): 65.5% | growth inhibition ([4]; at 1.2 µM): -5% | growth inhibition ([4]; at 3.7 µM): 3% | growth inhibition ([4]; at 11.0 µM): 9% | growth inhibition ([4]; at 33.0 µM): 15% | growth inhibition ([4]; at 100.0 µM): 9% | growth inhibition [5, 15]: 2% | growth inhibition [5, 16]: 51% | growth inhibition ([5]; at 50.0 µM): 20.4% | growth inhibition ([6]; at 1.2 µM): -5% | growth inhibition ([6]; at 3.7 µM): -1% | growth inhibition [6, 15]: 19% | growth inhibition ([6]; at 11.0 µM): 3% | growth inhibition ([6]; at 33.0 µM): 3% | growth inhibition [6, 16]: 30% | growth inhibition ([6]; at 50.0 µM): 70.5% (active) | growth inhibition ([6]; at 100.0 µM): 18% | growth inhibition ([7]; at 1.2 µM): 3% | growth inhibition ([7]; at 3.7 µM): 1% | growth inhibition ([7]; at 11.0 µM): 6% | growth inhibition ([7]; at 33.0 µM): 20% | growth inhibition ([7]; at 100.0 µM): 26% | growth inhibition ([8]; at 1.2 µM): 1% | growth inhibition ([8]; at 3.7 µM): 1% | growth inhibition ([8]; at 11.0 µM): 10% | growth inhibition ([8]; at 33.0 µM): 19% | growth inhibition ([8]; at 100.0 µM): 23% | growth inhibition [9, 15]: 23% | growth inhibition [9, 16]: 81% (active) | growth inhibition ([9]; at 50.0 µM): 48.6% | growth inhibition ([10]; at 1.2 µM): 2% | growth inhibition ([10]; at 3.7 µM): -12% | growth inhibition ([10]; at 11.0 µM): 10% | growth inhibition ([10]; at 33.0 µM): 36% | growth inhibition ([10]; at 100.0 µM): 61%
